The whole screen tested about 65,000 compounds, of which about 2,100 (3.2%) showed an effect of 50% or more. The median lay at about -52%. What follows is part of a selection rich in strong results, with near analogues and random picks from the rest.
tested on: Plasmodium falciparum; experiment: Screen against P. falciparum Asexual Blood Stage (ABS), at 5uM; type: functional, Dd2; settings: tested at 5 uM

Compound	INHIBITION
CC(C)CC(C)NCc1cccnc1N1CCOCC1 (configuration not stated)	60.8%
CCc1c(C)nc2ccccc2c1N1CCC(O)CC1	0.854%
C[C@@H]1CN(CCC(=O)N(C)Cc2ccccc2)CC[C@@]1(O)C1CCC1	22.8%
COc1ccccc1NC(=O)CC(C)NCc1scnc1C (configuration not stated)	-27.4%
CCn1cc2c(n1)CN(Cc1ccc(F)cc1)CC2COCC1CC1 (configuration not stated)	-38.3%
COCC1CN(c2ncccn2)Cc2cnn(CC3CC3)c21 (configuration not stated)	-16.5%
c1ccc(Cc2nnc(CN3CCc4cncnc4C3)o2)cc1	63.6%
Cc1n[nH]c(C)c1-c1cc(-c2cccc(O)c2)nc(N)c1C#N	-71.8%
CCSc1ccccc1C(=O)NCCN1CCC(c2cccs2)CC1	30.9%
CC(C)Oc1ncnc2c1CCN(Cc1ccco1)CC2	61.2%
CCOCC(=O)N1Cc2nnn(C)c2C(COCc2ccccn2)C1 (configuration not stated)	-123%
Cc1cccc(CN2C[C@@H]3OCCN(c4ccnc(N(C)C)n4)[C@@H]3C2)c1	52.5%
O=S(=O)(NCC1CCOC1)N1CCc2ccccc2C1 (configuration not stated)	-80.7%
CSc1nccc(N2CCC3(CCCN(Cc4cccc(C)c4)C3)C2)n1 (configuration not stated)	27.2%
Cn1cc(-c2nc(CN3CCN(CCO)CC3)cs2)cn1	-59.9%
Cc1noc(-c2ccnc(Oc3ccc(CN4CCCC4)cc3C)c2)n1	53.3%
Cn1ncc2c(NCCC34CCCN3CCC4)nc(C3CCCC3)nc21	63.3%
CCN(C(=O)C1=NN(c2ccccc2)C(=O)CN1)c1ccccc1	-66.6%
Cn1ccnc1CN1CCCCC1c1nc(-c2ccccc2)no1 (configuration not stated)	-149%
CCc1nc2n(n1)CC(NCc1nnc(C(C)C)o1)CC2 (configuration not stated)	-107%
CSCCCN1CCCC(Cn2ccnc2)C1 (configuration not stated)	-62%
CC(O)CN(C(=O)NC1CC1)C(C)C (configuration not stated)	-10.2%
Cc1nc(Nc2nccs2)cc(C2CN(C(C)C)C2)n1	59.7%

Compound	INHIBITION
COc1ccc(-c2cnc(N(C)C)nc2C2CNCCO2)cc1 (configuration not stated)	28.8%
OC[C@H]1CN(Cc2c(Cl)cccc2Cl)C[C@H]1CN1CCCCC1	50.8%
Cc1nc(C2CCCN2C(=O)COc2ccccc2)ncc1C(N)=O (configuration not stated)	-61%
c1cc2c(cc1CSCc1noc(C3CC3)n1)OCCO2	-17%
CCn1cc2c(n1)CN(Cc1cnn(C)c1)CC2COCC1CC1 (configuration not stated)	-28.3%
COC(=O)c1ccc(-c2noc(CN(CCO)Cc3cccs3)n2)cc1	-63.8%
COc1ccc(-c2cc(CNc3ncnc4c3CCNCC4)no2)cc1	16%
CNC(=O)C1(N2CCC[C@H]2C(=O)NC2CC2)CCCCC1	-145%
Cn1cnnc1C1CCN(C(=O)c2cc3c(s2)CCCC3)CC1	-21.6%
Cn1cc(CN(Cc2ccccn2)Cc2ccccc2Cl)cn1	-31.1%
O=C1CCC2(CCC(NCc3ccsc3)CC2)N1Cc1ccccc1 (configuration not stated)	65.3%
Cc1nnc(NC(=O)C(C)n2ncc(Br)c2C)s1 (configuration not stated)	-120%
Cc1nccc(N[C@H]2CN(C(=O)CCN3CCCC3=O)C[C@@H]2C(C)C)n1	-132%
Clc1ccc(CN2CCc3c(ncn3C3CC3)C2)c2ncccc12	30.3%
O=C(c1cc(=O)n(-c2ccccc2)[nH]1)N1CCCC(c2ccn[nH]2)C1 (configuration not stated)	-22.8%
Cc1nc(CN2CCCC2Cn2cccn2)nc2ccccc12 (configuration not stated)	55.5%
Cc1nc(C)c(C(=O)N2Cc3ccccc3OCC2Cn2ccnc2)s1 (configuration not stated)	-22.8%
CC1CN(Cc2ccccc2Cn2cccn2)CCN1C (configuration not stated)	48.4%
O=C(Nc1cccnc1-n1cccn1)N1CCCC(N2CCCC2)C1 (configuration not stated)	26.8%
Cc1cccc(CN2CCc3nnc(Cn4cccc4)n3CC2)n1	57.5%
Cn1nc(C2CCCN(Cc3ccccc3)C2)c2nccnc21 (configuration not stated)	-26.5%
CN1CCN(C(=O)c2nc3c(o2)CN(C(=O)c2cccnc2)C3)CC1	-0.0268%
CN(Cc1ccco1)C[C@H]1OC[C@@H]2CCN(Cc3cccnc3)C[C@@H]21	-38.5%

Compound	INHIBITION
CCCn1ncc(CN(Cc2cccnc2)Cc2ccsc2)c1C	-129%
NC(=O)C1CCN(c2nc3nccc(-c4ccccc4)c3c(=O)[nH]2)CC1	-99.6%
Cc1noc([C@@H]2C[C@H]3OCC[C@H]3N(Cc3cc(C)c(C)o3)C2)n1	-151%
Cc1nn(C)cc1CN1CCCCCC1c1ccccc1Cl (configuration not stated)	-104%
COCCn1cncc1CN1CCCC(C)(c2ccccc2)C1 (configuration not stated)	61.5%
CN1CCC2(COCCN(Cc3cccc(C#N)c3)C2)C1 (configuration not stated)	57%
Cc1cc(C)c(CNC(=O)N(C)Cc2ccc3c(c2)OCO3)c(=O)[nH]1	-71.6%
CC1CCC(NC(=O)c2nn(C)cc2Br)CC1 (configuration not stated)	-46.7%
Cn1ccnc1NC[C@@H]1CCC[C@@H]2CN(CC3CC3)C[C@@H]21	-46.7%
Cc1nc2cc(CNC(=O)C3CC(=O)N(C4CCCC4)C3)ccc2n1C (configuration not stated)	-135%
CCOc1ccc(CSC(C)c2nc(C)no2)nc1 (configuration not stated)	-173%
CC1CCCN1C1CCN(C(=O)c2cccc(F)c2)CC1 (configuration not stated)	-14.6%
O=C1CC2(CCCNC2)C(=O)N1Cc1ccc(F)cc1 (configuration not stated)	-26%
COCCN1CCc2cc(C(=O)NC(C)C)c(NCC3CC3)nc2CC1	33.6%
CN1N=C(C(=O)N(Cc2ccco2)C2CC2)CCC1=O	-127%
O=C(c1ccco1)N1CCC12CCN(c1ncc(F)cn1)CC2	-79.7%
CC(C)(C(=O)NCC1CCN(Cc2ncc[nH]2)C1)c1ccccc1 (configuration not stated)	-15.4%
CN1C(=O)CC(c2cnn(C)c2)C12CCN(C(=O)c1cscn1)CC2 (configuration not stated)	-21.4%
COc1ccccc1N1CCN(C(=O)c2ccnc(N(C)C)c2)CC1	41.8%
CC(C)c1cc(C(=O)N2CCOC3(CCCC3)C2)no1	-111%
O=C(c1cccs1)N1C[C@H]2CCC[C@@]2(COCC2CCOCC2)C1	-18.1%
